Assay results: PubChem BioAssay AID624330 (Southern Research Specialized Biocontainment Screening …, 2012)
About 2,100 (0.62%) of roughly 340,000 compounds were called active.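 How the source made its calls: active means first-screen hits whose inhibition reached a set limit at any dose in the follow-up dose series; inconclusive means inhibition above the set first-screen limit but never retested; inactive means the rest.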 The list is a sample of the results. Results with a measured potency or affinity are listed apart.

Each molecule was assayed against Rac GTPase-activating protein 1 (Homo sapiens) (UniProt Q9H0H5) (assay: MgcRacGAP GTPase-activating activity inhibitors, confirmation, biochemical, ADP Hunter fluorescence, primary and confirmatory (AID 624330;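 further: fluorescence reports GDP produced by GAP-driven GTP hydrolysis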)). Settings: MgcRacGAP-stimulated Rac1 GTP hydrolysis, at 30 µM, stronger effect = higher value, GST-tagged Rac1 F28L mutant substrate.
Sequence of Rac GTPase-activating protein 1 (Homo sapiens) (Q9H0H5 whole entry, looked up): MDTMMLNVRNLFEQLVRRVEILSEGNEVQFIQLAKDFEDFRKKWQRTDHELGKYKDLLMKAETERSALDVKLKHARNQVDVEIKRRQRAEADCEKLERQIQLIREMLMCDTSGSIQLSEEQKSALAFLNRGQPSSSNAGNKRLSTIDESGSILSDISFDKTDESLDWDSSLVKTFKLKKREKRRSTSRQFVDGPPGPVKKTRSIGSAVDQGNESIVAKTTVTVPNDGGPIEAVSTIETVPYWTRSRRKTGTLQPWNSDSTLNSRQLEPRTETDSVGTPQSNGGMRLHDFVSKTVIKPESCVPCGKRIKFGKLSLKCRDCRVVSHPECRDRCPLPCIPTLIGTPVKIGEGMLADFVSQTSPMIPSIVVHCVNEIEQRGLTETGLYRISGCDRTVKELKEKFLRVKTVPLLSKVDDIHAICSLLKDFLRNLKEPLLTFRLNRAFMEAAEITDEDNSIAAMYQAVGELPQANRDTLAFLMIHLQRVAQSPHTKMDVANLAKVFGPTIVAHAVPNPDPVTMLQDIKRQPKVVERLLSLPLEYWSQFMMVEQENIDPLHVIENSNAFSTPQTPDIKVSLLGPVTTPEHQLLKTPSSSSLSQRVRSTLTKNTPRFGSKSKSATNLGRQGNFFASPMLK

inhibition, inactive:
Cc1cc(C(=O)CSc2ccc3c(c2)OCCO3)c(C)n1C1CC1 6.62%
COc1ccc(C(=O)/C=C/c2ccccc2OC)c(OC(=O)c2ccc([N+](=O)[O-])cc2)c1 8.99%
COc1cccc(C2C(C(=O)c3cccs3)=C(O)C(=O)N2CCN2CCOCC2)c1 (configuration not stated) -8.26%
O=C(NCc1ccccc1Cl)C1CCC(=O)N1Cc1ccc(F)cc1 (configuration not stated) 11.4%
CN(CCOc1ccccc1)C(=S)Nc1ccc(OC(F)F)cc1 5.1%
O=C(c1ccc(Cl)cc1)N1CCN(C(=O)C2CCCCC2)CC1 7.43%
O=C1N/C(=C\c2ccccc2)C(O)=C1C=NCc1ccccc1 3.17%
O=C1N/C(=C/c2ccc(Br)cc2)C(O)=C1C=NCc1ccccc1 3.27%
COc1cc(NC(=O)CN2CCC(C(N)=O)(N3CCCCC3)CC2)c(OC)cc1Cl 0.16%
CCOc1ccc(/C=N/NC(=O)c2c(-c3ccccc3)noc2C)cc1 10.9%
COc1cc(/C=N/NC(=O)c2c(-c3ccccc3)noc2C)cc(OC)c1OC 7.95%
Cc1onc(-c2ccccc2)c1C(=O)N/N=C/c1cccc(O)c1 8.34%
CCCOc1ccc(/C=N/NC(=O)c2c(-c3ccccc3)noc2C)cc1OC 7.42%
CCOC(=O)c1c(C)n(C)c2cc(Br)c(C)cc12 -1.61%
CCc1nnc(NS(=O)(=O)c2ccc(N=Cc3c(C)[nH]n(-c4cccc(Cl)c4)c3=O)cc2)s1 9.47%
Cc1nn(C)cc1CNC(=O)c1ccccc1Br -6.9%
CC(Oc1ccc2ccc(=O)oc2c1)C(=O)c1ccccc1 (configuration not stated) 8.03%
NCCNC(=O)c1c(NC(=O)c2ccccc2)sc2c1CCCC2 10.3%
CN(C)CCNC(=O)c1c(NC(=O)c2ccccc2)sc2c1CCCC2 11.8%
CCCC(=O)Nc1cc(C)c(NC(=O)c2ccncc2)cn1 1.4%
CCOc1ccccc1NC(=O)COC(=O)C1CCC1 6.3%
O=C(O)Cn1cc(/C=C2\SC(=O)N(c3ccccc3)C2=O)c2ccccc21 0.86%
O=C(O)Cn1cc(/C=C2/NC(=O)N(c3ccc(Cl)cc3)C2=O)c2ccccc21 8.99%
O=C1CCCC(=O)C1=Cc1c[nH]c2ccccc12 8.99%
O=C1OC2(CCCC2)OC(=O)C1=Cc1c[nH]c2ccccc12 10.5%
Clc1ccc(-c2csc(Nc3ccccc3)[n+]2Cc2ccco2)c(Cl)c1 4.62%
COC(=O)c1c(C(=O)OC)c2ccccn2c1C(=O)c1ccc([N+](=O)[O-])cc1 -6.01%
Nc1ccc2nc(-c3ccccc3)sc2c1 4.03%
Nc1nc2ccc(Br)cc2s1 1.67%
Nc1ccc2sc(N)nc2c1 19.6%
Nc1cccc(-c2nc3ccc(N)cc3s2)c1 10.5%
Cc1nc2ccc(N)cc2s1 5.78%
Nc1ccc(-c2nc3cc(N)ccc3s2)cc1 7.4%
COc1cccc(NC(=O)CN(C)C(=O)/C=C/c2ccc3ccccc3n2)c1 0.53%
COc1ccc(-c2nc(N3CCOCC3)nc3n[nH]c(N)c23)cc1 -3.94%
COc1ccc(CCN(C)C2CCCN(S(=O)(=O)c3ccccc3)C2)cc1OC (configuration not stated) 10.3%
O=C(CSc1ncn[nH]1)Nc1ccc(Cl)c(Cl)c1 12.3%
O=C(O)/C=C/C(=O)Nc1ccc(OCc2ccccc2)cc1 11.5%
CCOc1[nH]n(-c2ccc(Cl)cc2)c(=O)c1C=NCc1cccnc1 7.22%
O=C1OCC/C1=C\c1ccccc1 5.73%
CC1CCCC(=C\c2ccccc2)/C1=N/O (configuration not stated) 9.75%
CC1CCC/C(=C\Nc2ccc(C(=O)O)cc2)C1=O (configuration not stated) -1.76%
O=C1OCCC1=Cc1ccccc1 -4.26%
O=C(NC1CCS(=O)(=O)C1)c1cnccn1 (configuration not stated) 6.19%
O=C(c1scc2c1CCCC2)N1CCOCC1 5.17%
O=C(Nn1c(-c2ccc(Br)cc2)nc2ccccc2c1=O)c1cccnc1 2.47%
CCCN(CCC)CC(O)CN1C(=O)NC(C)(C)C1=O (configuration not stated) -0.64%
COc1ccc(C(=O)CSc2nnc(-c3cccnc3)n2Cc2ccco2)cc1 9.77%
CCCCC(=O)NCc1ccc2c(c1)cc(C)n2C 7.65%
CCCCn1c(N)nc2ccccc21 1.51%
Cc1ccc(N2CC(C(=O)NC(C)CCc3ccccc3)CC2=O)cc1 (configuration not stated) 1.14%
Cc1cc(OCn2ccc(C(=O)O)n2)ccc1Cl 15.5%
O=C(c1cccc2ccccc12)N1CCN(Cc2ccccc2F)CC1 30.9%
O=C(O)c1ccccc1C(=O)N1CCN(Cc2ccc3c(c2)OCO3)CC1 6.42%
O=C(c1ccccc1Cl)N1CCN(Cc2ccc3c(c2)OCO3)CC1 1.05%
CCNC(=S)N1CCN(Cc2ccc3c(c2)OCO3)CC1 3.54%
CCCNC(=S)N1CCN(Cc2ccc3c(c2)OCO3)CC1 23.5%
O=C(c1ccccc1)c1ccccc1C(=O)N1CCN(Cc2ccccc2F)CC1 15.4%
O=C(/C=C/c1cccc(F)c1)N1CCN(c2ccccn2)CC1 6.78%
CCOc1ccc(OCCC(=O)Nc2ccc(N3CCOCC3)cc2N2CCOCC2)cc1 4.37%
COC(=O)c1ccsc1NC(=O)CN1CCN(c2ncccn2)CC1 -6.48%
O=C(CSc1nc2ncc(Cl)cc2[nH]1)N1CCC(Cc2ccccc2)CC1 5.18%
O=C(COc1ccccc1[N+](=O)[O-])Nc1cccc(Cl)c1N1CCOCC1 9.17%
COc1ccc(CNc2cc(C)ccc2C)c(OC)c1OC 14.2%
COc1cc(OC)c(OC)cc1CNc1cc(C)ccc1OC 14.2%
COc1cccc(CNc2nn[nH]n2)c1OC 3.59%
COc1ccccc1CNc1cc(-c2ccccc2)ccc1OC 7.7%
COc1cc(CNc2cc(C)ccc2C)cc(OC)c1OC 6.31%
COc1ccccc1CNc1cc(C)ccc1C -1.27%
O=C(c1nn2c(C(F)(F)F)cc(-c3ccccc3)nc2c1Cl)N1CCN2CCCC2C1 (configuration not stated) 3.99%
CC(C)c1ccc(NC(=O)NC2CCN(CC(=O)Nc3cccc4ccccc34)CC2)cc1 13.1%
CNC(=O)C[C@H]1C(=O)N(C2CCCCC2)C[C@@H]1CSC 16.8%
Cc1ccccc1Nc1ncnc2c1cnn2C 12.2%
O=C(c1ccc(Cl)c(S(=O)(=O)N2CCOCC2)c1)N1CCCC1 3.9%
O=C(N1CCCCC1)N1CCN(S(=O)(=O)c2ccc(Cl)cc2)CC1 4.45%
C=CCNc1nc2c3ccccc3n(C(C)=O)c2s1 24.6%
CC(=O)n1c2ccccc2c2nc(NC(C)C)sc21 5.24%
COc1cc(C(=O)NCc2nnc(SCC(=O)N3CCCCC3)o2)cc(OC)c1OC 6.92%
CC1=CC(=O)C=C/C1=C(/c1ccc(O)cc1C)c1ccccc1S(=O)(=O)O 9.36%
CC1=C/C(=C(\c2ccc(O)c(C)c2)c2ccccc2S(=O)(=O)O)C=CC1=O 3.41%
Cc1cc(C(=O)CS(=O)(=O)c2ccccc2)cc(C)c1O 10.7%
CC1=C/C(=C(/c2ccc(O)c(C)c2)c2ccccc2S(=O)(=O)O)C=CC1=O 19.7%
COc1cc(OC)cc(C(C(=O)NCc2ccccc2)N(Cc2ccco2)C(=O)c2ccno2)c1 (configuration not stated) 5.98%
CCc1cc2c(C)ccc(C)c2nc1SCC(=O)Nc1c(C)[nH]c(=O)[nH]c1=O -14.5%
CCOC(=O)/C(=N\Nc1ccccc1)P(=O)(c1ccccc1)c1ccccc1 5.15%
COc1ccc(C(CNC(=O)CSc2ccccc2C)N(C)C)cc1 (configuration not stated) 6.46%
COC(=O)c1c(NC(=O)CSc2nnnn2-c2ccccc2)sc2c1CCC(C(C)(C)C)C2 (configuration not stated) 5.4%
CC1CCC/C=C/C(=O)c2c(O)cc(O)cc2CC(=O)O1 (configuration not stated) -7.81%
CC1CCCC=CC2CC(OC(=O)CN(C)C)CC2C(O)C=CC(=O)O1 (configuration not stated) 3.18%
Cc1ccccc1NC(=O)/C(C#N)=C\c1cccnc1 16.7%
COc1ccccc1NC(=O)/C(C#N)=C/c1cccnc1 4.24%
CCCOc1ncnc2c1[nH]c1ccc(OC)cc12 5.1%
Cc1cc(O)ccc1NC(=S)NC(=O)c1cncc(Br)c1 11%
CC(C)CCNC(=O)c1cccc(C(=O)NCCC(C)C)c1 9.34%
COc1ccc(/C=N/N=C(\N)c2nonc2N)cc1 6.95%
COc1cc(/C=N/N=C(\N)c2nonc2N)cc(OC)c1O 19.5%
C(=N\N=C\c1ccccc1)/c1ccccc1 5.71%
COc1ccc(/C=N/N=C(\N)c2nonc2N)cc1OC 0.88%
N/C(=N\N=C\c1cccc(O)c1)c1nonc1N 7.37%
Cc1ccc(/C=N/N=C/c2ccc(C)cc2)cc1 4.21%
COc1ccc(C(=O)NN=C2CCCC2)cc1OC -4.29%
CC(C)NC(=O)N(C)C[C@H]1Oc2ccc(NC(=O)Cc3ccccc3)cc2C(=O)N([C@H](C)CO)C[C@@H]1C -4.37%
